Rows were chosen to be rich in hits. Some 11% of all compounds tested hit in one or more screens of this group.
Pf growth 48h: inhibits P. falciparum growth in the first generation, 48 h. Potency, µM (series often up to 28.7 µM), without a hit: at the top dose activity change, negative = inhibition, hits mostly inhibitors. 310,000 compounds, 5.9% hits. P. falciparum luciferase growth in erythrocytes, 48 h; note: % is set by controls: 0 for no effect and ±100 for the full control effect
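Cell-based growth assay: transgenic P. falciparum expressing firefly luciferase, cultured in red cells within RPMI 1640 containing 0.5% w/v Albumax, 24 mM bicarbonate and gentamycin. A drop in luciferase activity indicates inhibition.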
Vaccinia Venus: vaccinia inhibition (Venus reporter); 330,000 compounds, 0.46% hits; Potency, µM (top dose mostly 36.5 µM), without a hit: at the highest dose activity change, negative = inhibition, usual class: inhibitors; Vaccinia virus Venus reporter expression, fluorescence; AID 720580; calls by dose curve; tested in A549 cells; note: % is set by controls: 0 for no effect and ±100 for the full control effect; nearly all actives have a fitted effect of over 30% in size
VACV mCherry inh: inhibitors of vaccinia virus infection (mCherry reporter signal); 310,000 compounds, 0.63% hits; Vaccinia virus mCherry reporter infection, fluorescence; Potency, µM (top dose mostly 36.5 µM), inactives show at the top dose activity change, negative = inhibition, most hits filed as inhibitors; calls by dose curve; tested in A549 cells; note: % is set by controls: 0 for no effect and ±100 for the full control effect; nearly all actives have a fitted effect of over 35% in size
HCV inh: inhibitors of hepatitis C virus infection. Huh7.5.1 HCVcc-Cre infection, luciferase reporter, 44 h. Potency, µM (titrated, usually from 41.8 µM), for inactives: at the highest dose activity change, negative = inhibition, hits mostly inhibitors. 340,000 compounds, 3.4% hits. AID 651820; note: % is set by controls: 0 for no effect and ±100 for the full control effect
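Compounds are dispensed onto cells plated 4 h earlier at 1,000 per well, with HCVcc-Cre virus (about 0.5 moi) added next. Following 44 h of culture, luminescent signal is measured for 15 sec after 15 min with substrate at room temperature.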
NS1 function inh: blocks influenza NS1 protein function. 270,000 compounds, 0.4% hits. AID 2326. Potency, µM (top dose mostly 46.1 µM), for inactives: top-dose activity, positive = more growth; calls by dose curve; note: actives are rising curves; nearly all actives have a fitted effect of over 50% in size
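Recovery from NS1-induced slow growth read by OD600 in budding yeast switched to galactose assay medium (pH 6.0, -URA) at 1:100 dilution. Compound 23 nl per well; the matching strain lacking NS1 serves as control.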
Pf growth 96h: P. falciparum growth inhibition at 96 hour, primary screen for plastid delayed-death inhibitors; P. falciparum luciferase reporter growth, 96 h; Potency, µM (titrated, usually from 28.7 µM), for the others: at the highest dose activity change, negative = inhibition, most hits filed as inhibitors; 320,000 compounds, 6.9% hits; AID 504834; note: % is set by controls: 0 for no effect and ±100 for the full control effect
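P. falciparum expressing integrated firefly luciferase, in erythrocytes at 2% hematocrit, 0.05% parasitemia, incubated with compounds 96 h at 37 C, 5% CO2. Growth inhibition read as loss of luminescence; two-generation exposure targets delayed-death apicoplast inhibitors.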
Starred values were filed as active, the others as inactive; [ ] = another dose, or the depositor's remark. Unless noted, calls come from the whole dose curve; as a rule, active = well fitted inhibition curve with a large enough effect; inconclusive = small, poorly fitted or top-dose-only effect, or another doubt; inactive = no such curve, though single readings can be large or run the other way. Potency is the fitted concentration of half-maximal effect.

C[n+]1c(-c2ccccc2)c2cc(N)ccc2c2ccc(N)cc21 was read as Pf growth 48h inconclusive, Vaccinia Venus 126%, VACV mCherry inh inconclusive, HCV inh 2.5µM*, NS1 function inh -56% and Pf growth 96h -22%.
Cc1ccc(S(=O)(=O)N2CCOCC2)cc1C(=O)Nc1ccc(-c2cn3ccsc3n2)cc1 was read as Pf growth 48h 9.3µM*, Vaccinia Venus -30%, VACV mCherry inh inconclusive, HCV inh 10µM*, NS1 function inh inconclusive and Pf growth 96h -11%.
For CCN1CCN(Cc2ccc(NC(=O)c3ccc(C)c(NC(=O)c4ccno4)c3)cc2C(F)(F)F)CC1 the results were Pf growth 48h inconclusive, Vaccinia Venus inconclusive, VACV mCherry inh -2%, HCV inh -19%, NS1 function inh 0% and Pf growth 96h inconclusive.
`CCCCN1C(=S)NC[C@@H]1c1ccccc1` gave Pf growth 48h inconclusive, Vaccinia Venus -13%, VACV mCherry inh -5%, HCV inh 31%, NS1 function inh 3% and Pf growth 96h -20%.
`Cc1ccc(NC(=O)CN2C(=O)NC(Cc3c[nH]c4ccccc34)C2=O)cc1S(=O)(=O)N1CCCCC1` (stereo not drawn) gave Pf growth 48h -12%, Vaccinia Venus -28%, VACV mCherry inh inconclusive, HCV inh 11µM*, NS1 function inh 14% and Pf growth 96h inconclusive.
`Cc1ccc(S(=O)(=O)N2C3CCCCC3O[C@H]2CC(=O)c2ccc(F)cc2)cc1` (stereo partly drawn) gave Vaccinia Venus -1% and VACV mCherry inh inconclusive.
Screening CCOc1ccc(C(=O)Nc2ncn[nH]2)cc1 returned Pf growth 48h 19%, HCV inh 15%, NS1 function inh 25% and Pf growth 96h 2.1µM*.
Screening CC(C)(C)C(=O)c1cn(CC(=O)NCc2ccc3c(c2)OCO3)c2ccccc12 returned Vaccinia Venus -10%, VACV mCherry inh -9%, HCV inh -20%, NS1 function inh 2% and Pf growth 96h inconclusive.
COc1ccc(C2N(c3cc(C)on3)C(=O)C3CCCN32)cc1OC (stereo not drawn) was read as Pf growth 48h 9%, HCV inh 18%, NS1 function inh 0% and Pf growth 96h inconclusive.
CC(C)CCNC(=O)C1CCN(S(=O)(=O)c2ccc3c(c2)CC(C)N3C(=O)C2CCC2)CC1 (stereo not drawn) was read as Pf growth 48h 15µM*, Vaccinia Venus -24%, VACV mCherry inh -12%, HCV inh -7%, NS1 function inh -9% and Pf growth 96h inconclusive.
For COC(=O)[C@]1(CC(C)C)N[C@H](c2ccc(-c3ccc4c(c3)OCO4)cc2)[C@@H]2C(=O)N(C)C(=O)[C@@H]21 the results were Pf growth 48h inconclusive, Vaccinia Venus -18%, VACV mCherry inh inactive, HCV inh -2% and Pf growth 96h 13µM*.
`Cc1sc(NC(=O)c2ccco2)nc1-c1ccc2c(c1)CC(C)N2C(=O)C1CC1` (stereo not drawn) gave Pf growth 48h inconclusive, HCV inh 5µM*, NS1 function inh -2% and Pf growth 96h 5%.
Screening CCCN(CCC)C(=O)Cn1ccc(=N)c2ccccc21 returned Pf growth 48h 1.7µM*, Vaccinia Venus -5%, HCV inh 13% and NS1 function inh -2%.
Screening O=C(O)c1ccccc1C(=O)N1CCN(c2ncccn2)CC1 returned Pf growth 48h 2%, Vaccinia Venus -10%, VACV mCherry inh inactive, HCV inh 13%, NS1 function inh 9% and Pf growth 96h 25%.
CCOC(=O)c1sc(NC(=O)CN2CCCC2)c(C(=O)OCC)c1C was read as Pf growth 48h 8%, Vaccinia Venus 3%, VACV mCherry inh 1%, HCV inh -1%, NS1 function inh -8% and Pf growth 96h 134%.
For CCOc1ccc(NC(=O)CSc2nc3ccccc3c(=O)n2CCCC(=O)NCC2CCCO2)cc1 (stereo not drawn) the results were Pf growth 48h -8%, Vaccinia Venus -14%, VACV mCherry inh -12%, HCV inh 3%, NS1 function inh -5% and Pf growth 96h -19%.
O=c1[nH]c(=S)n(-c2ccccc2Cl)c(O)c1C=NCCN1CCNCC1 was read as Pf growth 48h -4%, HCV inh 1%, NS1 function inh 2% and Pf growth 96h 15%.
O=C(Cc1csc(Nc2nc(=S)[nH]c3ccccc23)n1)NCc1ccccc1Cl was read as Pf growth 48h -27%, HCV inh 11µM*, NS1 function inh 25% and Pf growth 96h inconclusive.
`Cc1cc(/C=C2/NC(=O)NC2=O)c(C)n1-c1ccccn1` gave Pf growth 48h 10%, Vaccinia Venus -12%, VACV mCherry inh -6%, HCV inh 7%, NS1 function inh 1% and Pf growth 96h 9.3µM*.
CCc1cccc(NS(=O)(=O)c2ccc3c(c2)N(C)CCO3)c1 was read as Pf growth 48h -2%, Vaccinia Venus -17%[7.34 µM], VACV mCherry inh -21%[7.34 µM], HCV inh inconclusive, NS1 function inh -8% and Pf growth 96h -20%.
COc1ccc2[nH]cc(CCNc3nc(-c4ccc(C(=O)N(C)C)cc4)nc4ccccc34)c2c1 was read as Vaccinia Venus -11% and VACV mCherry inh -23%.
CC1=NN(C(N)=S)C(=O)C1N=Nc1ccc(F)cc1 (stereo not drawn) was read as Pf growth 48h 1.9µM*, HCV inh 2%, NS1 function inh -42% and Pf growth 96h 19%.
CCC(C(=O)NC1CCCC1)N(C(=O)Cn1nnc(-c2ccc(C)o2)n1)c1cnc2ccccc2c1 (stereo not drawn) was read as Pf growth 48h inconclusive, HCV inh 5%, NS1 function inh -10% and Pf growth 96h inconclusive.
Screening C=CCn1c(-c2ccc(OC)cc2)csc1=Nc1c(C)n(C)n(-c2ccccc2)c1=O returned Vaccinia Venus inconclusive, HCV inh inconclusive, NS1 function inh -8% and Pf growth 96h 15µM*.
Screening CC1=C(C(=O)OCC(C)C)C(c2cccc(F)c2)N2C(=O)C(C)SC2=N1 (stereo not drawn) returned Pf growth 48h 10µM*, Vaccinia Venus 3%, VACV mCherry inh 5%, HCV inh 2%, NS1 function inh inconclusive and Pf growth 96h 12µM*.
Screening CCn1c(=O)c2sccc2n2c(CCC(=O)Nc3ccc(OC)c(Cl)c3)nnc12 returned Vaccinia Venus -1% and VACV mCherry inh 3%.
`O=C(NCc1cc(C(F)(F)F)ccc1Cl)c1cccc2c1C(=O)c1ccc(N3CCOCC3)cc1S2(=O)=O` gave Vaccinia Venus 10µM*, VACV mCherry inh -28% and HCV inh -2%.
Cc1ccc(-c2cc(-c3ccccc3[N+](=O)[O-])[nH]n2)c(O)c1 was read as Pf growth 48h -18%, HCV inh -29%, NS1 function inh -135% and Pf growth 96h -18%.
